Reference: paper PMC7862700, “An all-to-all approach to the identification of sequence-specific readers for epigenetic DNA modifications on cytosine”

What was measured:
Experiment in all cases: DAPPL (digital affinity profiling via proximity ligation, sequencing); 10 mM Tris-HCl pH 7.5, 50 mM NaCl, 1 mM DTT, 4% glycerol, room temperature, 30 min; GST-TFs on glutathione beads, 16-mer random dsDNA library, 0.1% formaldehyde crosslink after washing; high values mean tight binding
Conditions in all cases: protein: recombinant; tags: N-terminal GST; dsDNA, one strand shown
[1] = molecular target: T1, ERF (Homo sapiens, UniProt P50548 1-548)
T1 sequence: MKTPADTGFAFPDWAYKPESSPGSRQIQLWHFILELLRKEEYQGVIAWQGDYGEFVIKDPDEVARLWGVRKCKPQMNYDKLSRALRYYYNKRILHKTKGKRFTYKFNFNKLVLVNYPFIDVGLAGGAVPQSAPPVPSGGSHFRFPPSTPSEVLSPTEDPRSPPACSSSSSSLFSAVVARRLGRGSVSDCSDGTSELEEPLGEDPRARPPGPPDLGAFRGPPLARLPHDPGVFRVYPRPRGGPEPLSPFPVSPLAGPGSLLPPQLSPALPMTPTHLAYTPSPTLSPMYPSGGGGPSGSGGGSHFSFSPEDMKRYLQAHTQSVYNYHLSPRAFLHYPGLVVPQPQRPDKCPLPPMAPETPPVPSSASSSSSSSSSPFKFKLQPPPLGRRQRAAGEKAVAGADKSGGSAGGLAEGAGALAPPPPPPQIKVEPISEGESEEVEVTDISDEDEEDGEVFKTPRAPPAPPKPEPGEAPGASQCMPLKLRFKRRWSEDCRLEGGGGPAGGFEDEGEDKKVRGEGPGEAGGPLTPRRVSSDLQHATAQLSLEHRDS
In short: (§1)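 After expression in yeast as GST fusions, human transcription factors were bound to glutathione beads, DNA-barcoded and mixed with a tag-only sample. The pools were incubated with 200 nmole of a 16-mer random double-stranded DNA library in Tris/NaCl/DTT/glycerol buffer (30 min, room temperature), washed and crosslinked with 0.1% formaldehyde. Proximity ligation with BsaI/T4 ligase ran for 1 h at 37 °C, before PCR amplification and sequencing on an Illumina NextSeq500. Binding signal is a hexamer's read frequency for a factor divided by its frequency for the tag-only sample.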

[2] = molecular target: T2, ETV3L (Homo sapiens, UniProt Q6ZN32 1-361)
T2 sequence: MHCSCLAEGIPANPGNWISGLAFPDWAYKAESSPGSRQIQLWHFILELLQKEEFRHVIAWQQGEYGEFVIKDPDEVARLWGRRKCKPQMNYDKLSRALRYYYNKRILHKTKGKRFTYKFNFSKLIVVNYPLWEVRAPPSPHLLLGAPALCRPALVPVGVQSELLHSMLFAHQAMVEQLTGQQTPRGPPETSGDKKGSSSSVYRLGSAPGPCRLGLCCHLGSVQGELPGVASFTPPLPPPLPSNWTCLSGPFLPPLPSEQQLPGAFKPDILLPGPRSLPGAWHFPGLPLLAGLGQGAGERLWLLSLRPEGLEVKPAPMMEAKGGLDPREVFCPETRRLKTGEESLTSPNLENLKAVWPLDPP
In short: as §1

[3] = molecular target: T3, ETS2 (Homo sapiens, UniProt P15036 1-469)
T3 sequence: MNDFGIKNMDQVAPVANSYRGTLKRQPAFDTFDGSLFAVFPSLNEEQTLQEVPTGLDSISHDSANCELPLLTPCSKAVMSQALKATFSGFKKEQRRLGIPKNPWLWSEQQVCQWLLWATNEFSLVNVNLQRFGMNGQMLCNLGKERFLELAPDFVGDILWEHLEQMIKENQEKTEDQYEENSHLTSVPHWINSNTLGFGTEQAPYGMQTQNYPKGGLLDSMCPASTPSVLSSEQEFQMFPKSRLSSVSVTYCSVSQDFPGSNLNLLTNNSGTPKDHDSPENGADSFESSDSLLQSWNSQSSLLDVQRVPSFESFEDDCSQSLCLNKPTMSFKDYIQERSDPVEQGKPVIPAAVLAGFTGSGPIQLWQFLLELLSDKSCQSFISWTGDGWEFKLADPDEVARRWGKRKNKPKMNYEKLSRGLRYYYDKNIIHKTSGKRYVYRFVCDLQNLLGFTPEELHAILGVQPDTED
In short: as §1

[4] = molecular target: T4, SPDEF (Homo sapiens, UniProt O95238 1-335)
T4 sequence: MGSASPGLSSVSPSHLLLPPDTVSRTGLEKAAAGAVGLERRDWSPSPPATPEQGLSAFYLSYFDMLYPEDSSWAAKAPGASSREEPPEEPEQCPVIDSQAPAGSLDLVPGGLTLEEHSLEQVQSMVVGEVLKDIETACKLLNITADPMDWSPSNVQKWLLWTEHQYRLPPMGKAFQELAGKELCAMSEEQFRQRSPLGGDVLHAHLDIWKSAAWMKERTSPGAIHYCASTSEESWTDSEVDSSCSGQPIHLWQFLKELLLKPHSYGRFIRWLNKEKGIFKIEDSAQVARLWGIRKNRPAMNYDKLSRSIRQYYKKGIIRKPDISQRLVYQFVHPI
In short: as §1

[5] = molecular target: T5, ETV7 (Homo sapiens, UniProt Q9Y603 1-341)
T5 sequence: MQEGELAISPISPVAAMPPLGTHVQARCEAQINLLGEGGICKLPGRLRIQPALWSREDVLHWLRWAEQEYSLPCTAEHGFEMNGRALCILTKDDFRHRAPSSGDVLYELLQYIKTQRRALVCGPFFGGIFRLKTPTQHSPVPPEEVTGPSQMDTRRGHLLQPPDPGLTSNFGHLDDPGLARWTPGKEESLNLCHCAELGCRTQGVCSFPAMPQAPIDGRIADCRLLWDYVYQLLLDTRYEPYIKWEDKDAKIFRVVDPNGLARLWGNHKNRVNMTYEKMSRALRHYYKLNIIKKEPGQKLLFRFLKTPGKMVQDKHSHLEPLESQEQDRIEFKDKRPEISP
In short: as §1

[6] = molecular target: T6, ELF5 (Homo sapiens, UniProt Q9UKW6-2 1-255)
T6 sequence: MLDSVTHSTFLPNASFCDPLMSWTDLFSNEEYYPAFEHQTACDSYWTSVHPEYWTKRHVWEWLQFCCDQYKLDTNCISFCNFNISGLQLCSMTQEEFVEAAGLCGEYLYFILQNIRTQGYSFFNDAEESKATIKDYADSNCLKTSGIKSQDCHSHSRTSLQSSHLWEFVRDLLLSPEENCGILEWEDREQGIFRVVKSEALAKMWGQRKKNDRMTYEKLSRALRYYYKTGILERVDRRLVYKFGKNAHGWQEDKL
In short: as §1

[7] = molecular target: T7, ETV3 (Homo sapiens, UniProt P41162-2 1-143)
T7 sequence: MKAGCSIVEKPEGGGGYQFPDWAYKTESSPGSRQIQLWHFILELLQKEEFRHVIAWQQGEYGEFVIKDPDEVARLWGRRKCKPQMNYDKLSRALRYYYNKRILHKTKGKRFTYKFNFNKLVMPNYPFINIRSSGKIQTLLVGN
In short: as §1

[8] = molecular target: ETV6 (Homo sapiens, UniProt P41212 1-452)
In short: as §1

Sequence of ETV6 (P41212 whole entry): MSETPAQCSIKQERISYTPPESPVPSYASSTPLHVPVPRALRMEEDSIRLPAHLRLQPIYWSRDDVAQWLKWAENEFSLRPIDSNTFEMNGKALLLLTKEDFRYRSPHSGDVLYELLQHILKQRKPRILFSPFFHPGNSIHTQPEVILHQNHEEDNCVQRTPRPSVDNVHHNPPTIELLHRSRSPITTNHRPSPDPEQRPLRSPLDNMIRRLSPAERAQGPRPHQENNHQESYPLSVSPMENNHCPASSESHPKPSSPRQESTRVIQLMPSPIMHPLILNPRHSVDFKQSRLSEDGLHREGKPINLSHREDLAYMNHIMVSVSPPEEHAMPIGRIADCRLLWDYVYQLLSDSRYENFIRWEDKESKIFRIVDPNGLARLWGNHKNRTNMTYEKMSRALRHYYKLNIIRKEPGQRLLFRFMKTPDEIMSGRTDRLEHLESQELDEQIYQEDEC

| Sequence | binding signal [1] | binding signal [2] | binding signal [3] | binding signal [4] | binding signal [5] | binding signal [6] | binding signal [7] | binding signal [8] |
| --- | --- | --- | --- | --- | --- | --- | --- | --- |
| TCCGTC | 1.16 fold enrichment (6-mer frequency, TF over GST control) | 1.46 fold enrichment (6-mer frequency, TF over GST control) | 1.3 fold enrichment (6-mer frequency, TF over GST control) | 1.6 fold enrichment (6-mer frequency, TF over GST control) | 1.14 fold enrichment (6-mer frequency, TF over GST control) | 1.57 fold enrichment (6-mer frequency, TF over GST control) | 1.55 fold enrichment (6-mer frequency, TF over GST control) | 1.37 fold enrichment (6-mer frequency, TF over GST control) |
| CGACGC | 1.17 fold enrichment (6-mer frequency, TF over GST control) | 1.08 fold enrichment (6-mer frequency, TF over GST control) | 1.16 fold enrichment (6-mer frequency, TF over GST control) | 1.04 fold enrichment (6-mer frequency, TF over GST control) | 1.05 fold enrichment (6-mer frequency, TF over GST control) | 1.05 fold enrichment (6-mer frequency, TF over GST control) | 1 fold enrichment (6-mer frequency, TF over GST control) | 1.09 fold enrichment (6-mer frequency, TF over GST control) |
| TTTCCT | 2.28 fold enrichment (6-mer frequency, TF over GST control) | 2.43 fold enrichment (6-mer frequency, TF over GST control) | 2.44 fold enrichment (6-mer frequency, TF over GST control) | 2.34 fold enrichment (6-mer frequency, TF over GST control) | 2.31 fold enrichment (6-mer frequency, TF over GST control) | 4.16 fold enrichment (6-mer frequency, TF over GST control) | 2.73 fold enrichment (6-mer frequency, TF over GST control) | 2.86 fold enrichment (6-mer frequency, TF over GST control) |
| TTGGCC | 1.08 fold enrichment (6-mer frequency, TF over GST control) | 1.09 fold enrichment (6-mer frequency, TF over GST control) | 1.01 fold enrichment (6-mer frequency, TF over GST control) | 1.06 fold enrichment (6-mer frequency, TF over GST control) | 1.12 fold enrichment (6-mer frequency, TF over GST control) | 1.02 fold enrichment (6-mer frequency, TF over GST control) | 1.05 fold enrichment (6-mer frequency, TF over GST control) | 1.05 fold enrichment (6-mer frequency, TF over GST control) |
| TACTAA | 1.2 fold enrichment (6-mer frequency, TF over GST control) | 1.23 fold enrichment (6-mer frequency, TF over GST control) | 1.21 fold enrichment (6-mer frequency, TF over GST control) | 1.22 fold enrichment (6-mer frequency, TF over GST control) | 1.35 fold enrichment (6-mer frequency, TF over GST control) | 1.25 fold enrichment (6-mer frequency, TF over GST control) | 1.19 fold enrichment (6-mer frequency, TF over GST control) | 1.24 fold enrichment (6-mer frequency, TF over GST control) |
| AAAGGG | 1.09 fold enrichment (6-mer frequency, TF over GST control) | 1.09 fold enrichment (6-mer frequency, TF over GST control) | 1.13 fold enrichment (6-mer frequency, TF over GST control) | 1.04 fold enrichment (6-mer frequency, TF over GST control) | 1.09 fold enrichment (6-mer frequency, TF over GST control) | 1.19 fold enrichment (6-mer frequency, TF over GST control) | 1.18 fold enrichment (6-mer frequency, TF over GST control) | 1.1 fold enrichment (6-mer frequency, TF over GST control) |
| GAAGCG | 1.29 fold enrichment (6-mer frequency, TF over GST control) | 1.32 fold enrichment (6-mer frequency, TF over GST control) | 1.33 fold enrichment (6-mer frequency, TF over GST control) | 1.29 fold enrichment (6-mer frequency, TF over GST control) | 1.36 fold enrichment (6-mer frequency, TF over GST control) | 1.35 fold enrichment (6-mer frequency, TF over GST control) | 1.36 fold enrichment (6-mer frequency, TF over GST control) | 1.43 fold enrichment (6-mer frequency, TF over GST control) |
| ACCGCC | 1.21 fold enrichment (6-mer frequency, TF over GST control) | 1.25 fold enrichment (6-mer frequency, TF over GST control) | 1.24 fold enrichment (6-mer frequency, TF over GST control) | 1.29 fold enrichment (6-mer frequency, TF over GST control) | 1.21 fold enrichment (6-mer frequency, TF over GST control) | 1.23 fold enrichment (6-mer frequency, TF over GST control) | 1.44 fold enrichment (6-mer frequency, TF over GST control) | 1.26 fold enrichment (6-mer frequency, TF over GST control) |
| TGCAAT | 1.14 fold enrichment (6-mer frequency, TF over GST control) | 1.12 fold enrichment (6-mer frequency, TF over GST control) | 1.15 fold enrichment (6-mer frequency, TF over GST control) | 1.15 fold enrichment (6-mer frequency, TF over GST control) | 1.2 fold enrichment (6-mer frequency, TF over GST control) | 1.1 fold enrichment (6-mer frequency, TF over GST control) | 1.15 fold enrichment (6-mer frequency, TF over GST control) | 1.17 fold enrichment (6-mer frequency, TF over GST control) |
| TAATGT | 1.06 fold enrichment (6-mer frequency, TF over GST control) | 1.11 fold enrichment (6-mer frequency, TF over GST control) | 1.09 fold enrichment (6-mer frequency, TF over GST control) | 1.12 fold enrichment (6-mer frequency, TF over GST control) | 1.19 fold enrichment (6-mer frequency, TF over GST control) | 1.07 fold enrichment (6-mer frequency, TF over GST control) | 1.05 fold enrichment (6-mer frequency, TF over GST control) | 1.09 fold enrichment (6-mer frequency, TF over GST control) |
| CACTTC | 3.07 fold enrichment (6-mer frequency, TF over GST control) | 3.63 fold enrichment (6-mer frequency, TF over GST control) | 3.66 fold enrichment (6-mer frequency, TF over GST control) | 3.55 fold enrichment (6-mer frequency, TF over GST control) | 3.64 fold enrichment (6-mer frequency, TF over GST control) | 4.43 fold enrichment (6-mer frequency, TF over GST control) | 3.65 fold enrichment (6-mer frequency, TF over GST control) | 4.24 fold enrichment (6-mer frequency, TF over GST control) |
| ACTGAA | 1.13 fold enrichment (6-mer frequency, TF over GST control) | 1.1 fold enrichment (6-mer frequency, TF over GST control) | 1.23 fold enrichment (6-mer frequency, TF over GST control) | 1.21 fold enrichment (6-mer frequency, TF over GST control) | 1.06 fold enrichment (6-mer frequency, TF over GST control) | 1.11 fold enrichment (6-mer frequency, TF over GST control) | 1.21 fold enrichment (6-mer frequency, TF over GST control) | 1.17 fold enrichment (6-mer frequency, TF over GST control) |
